Assay results reported in PubChem BioAssay AID1159580 (chemical genetic matrix, 2015).
Several values for one entry are separate records, joined by “and”; a condition that tells them apart may be missing. Equal values may be shown once. Among all 5,500 compounds or so, about 2,000 (36%) were called active. Another 18% or so got no clear call; they are omitted. The list shows a part of the results. A number with no mark means an inactive call. No stated cut-off is given here; in the data, active means normalized growth mostly below about 0.91 (no sharp cut-off); inconclusive means no clear call, values can overlap the other calls; inactive means mostly above about 0.92.

Experiment: chemical genetic growth profiling, strain panel (AID 1159580);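 further: tested at 20 µM; growth read once vehicle control cultures reached saturation at 30 °C; 1 = growth at the plate median or of vehicle wells; lower values mean less growth of the strain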
Settings: growth OD

SMILES: Cn1c(=O)c2c(ncn2C)n(C)c1=O
- normalized growth (S. cerevisiae deletion strains, locus YJR043C, strain POL32, active compounds read low): 1.02
- normalized growth (S. cerevisiae deletion strains, locus YJR066W, strain TOR1, active compounds read low): 0.97
- normalized growth (S. cerevisiae deletion strains, locus YJR075W, strain HOC1, active compounds read low): 1
- normalized growth (S. cerevisiae deletion strains, locus YKL009W, strain mrt4, active compounds read low): 1.03
- normalized growth (S. cerevisiae deletion strains, locus YKL068W, active compounds read low): 1.01
- normalized growth (S. cerevisiae deletion strains, locus YKL085W, strain MDH1 (second series), active compounds read low): 0.991
- normalized growth (S. cerevisiae deletion strains, locus YKL085W, strain MDH1, active compounds read low): 0.991
- normalized growth (S. cerevisiae deletion strains, locus YKL160W, strain elf1, active compounds read low): 1.02
- normalized growth (S. cerevisiae deletion strains, locus YKR001C, strain vps1, active compounds read low): 1
- normalized growth (S. cerevisiae deletion strains, locus YKR026C, strain gcn3, active compounds read low): 0.965
- normalized growth (S. cerevisiae deletion strains, locus YKR091W, strain srl3, active compounds read low): 0.969
- normalized growth (S. cerevisiae deletion strains, locus YLL001W, strain dnm1, active compounds read low): 0.932
- normalized growth (S. cerevisiae deletion strains, locus YLL026W, active compounds read low): 0.962
- normalized growth (S. cerevisiae deletion strains, locus YLL041C, strain sdh2, active compounds read low): 0.976
- normalized growth (S. cerevisiae deletion strains, locus YLR027C, strain aat2, active compounds read low): 0.976
- normalized growth (S. cerevisiae deletion strains, locus YLR039C, strain RIC1, active compounds read low): 0.989
- normalized growth (S. cerevisiae deletion strains, locus YLR058C, strain SHM2, active compounds read low): 1
- normalized growth (S. cerevisiae deletion strains, locus YLR102C, strain apc9, active compounds read low): 1.01
- normalized growth (S. cerevisiae deletion strains, locus YLR113W, strain HOG1, active compounds read low): 1.04
- normalized growth (S. cerevisiae deletion strains, locus YLR221C, strain rsa3, active compounds read low): 0.89 (active)
- normalized growth (S. cerevisiae deletion strains, locus YLR258W, strain gsy2, active compounds read low): 0.976
- normalized growth (S. cerevisiae deletion strains, locus YLR262C, strain YPT6 (second series), active compounds read low): 0.996
- normalized growth (S. cerevisiae deletion strains, locus YLR262C, strain YPT6, active compounds read low): 0.988
- normalized growth (S. cerevisiae deletion strains, locus YLR268W, strain sec22, active compounds read low): 1.03
- normalized growth (S. cerevisiae deletion strains, locus YLR320W, strain mms22, active compounds read low): 0.987
- normalized growth (S. cerevisiae deletion strains, locus YLR330W, strain CHS5, active compounds read low): 0.999
- normalized growth (S. cerevisiae deletion strains, locus YLR342W, strain FKS1 (second series), active compounds read low): 1.03
- normalized growth (S. cerevisiae deletion strains, locus YLR342W, strain FKS1, active compounds read low): 0.983
- normalized growth (S. cerevisiae deletion strains, locus YLR357W, strain rsc2, active compounds read low): 0.98
- normalized growth (S. cerevisiae deletion strains, locus YLR370C, strain arc18, active compounds read low): 0.936
- normalized growth (S. cerevisiae deletion strains, locus YLR371W, strain rom2, active compounds read low): 0.989
- normalized growth (S. cerevisiae deletion strains, locus YLR384C, strain iki3, active compounds read low): 0.97
- normalized growth (S. cerevisiae deletion strains, locus YLR418C, strain cdc73, active compounds read low): 0.947
- normalized growth (S. cerevisiae deletion strains, locus YML016C, strain PPZ1, active compounds read low): 0.995
- normalized growth (S. cerevisiae deletion strains, locus YML032C, strain rad52, active compounds read low): 1.01
- normalized growth (S. cerevisiae deletion strains, locus YML120C, strain ndi1, active compounds read low): 0.926
- normalized growth (S. cerevisiae deletion strains, locus YML124C, strain tub3, active compounds read low): 1
- normalized growth (S. cerevisiae deletion strains, locus YMR058W, strain fet3, active compounds read low): 0.96
- normalized growth (S. cerevisiae deletion strains, locus YMR078C, strain ctf18, active compounds read low): 0.995
- normalized growth (S. cerevisiae deletion strains, locus YMR125W, strain sto1, active compounds read low): 0.954
- normalized growth (S. cerevisiae deletion strains, locus YMR129W, active compounds read low): 0.988
- normalized growth (S. cerevisiae deletion strains, locus YMR205C, strain PFK2, active compounds read low): 0.991
- normalized growth (S. cerevisiae deletion strains, locus YMR223W, strain ubp8, active compounds read low): 1
- normalized growth (S. cerevisiae deletion strains, locus YMR231W, strain pep5, active compounds read low): 0.987
- normalized growth (S. cerevisiae deletion strains, locus YMR307W, strain GAS1, active compounds read low): 0.974 and 0.988
- normalized growth (S. cerevisiae deletion strains, locus YNL067W, strain RPL9B, active compounds read low): 1
- normalized growth (S. cerevisiae deletion strains, locus YNL071W, strain lat1, active compounds read low): 0.995
- normalized growth (S. cerevisiae deletion strains, locus YNL128W, strain TEP1, active compounds read low): 0.997
- normalized growth (S. cerevisiae deletion strains, locus YNL175C, strain NOP13, active compounds read low): 1.02
- normalized growth (S. cerevisiae deletion strains, locus YNL183C, strain NPR1, active compounds read low): 0.987
- normalized growth (S. cerevisiae deletion strains, locus YNL197C, strain WHI3, active compounds read low): 1.12
- normalized growth (S. cerevisiae deletion strains, locus YNL209W, strain ssb2, active compounds read low): 0.959
- normalized growth (S. cerevisiae deletion strains, locus YNL224C, strain SQS1, active compounds read low): 1.01
- normalized growth (S. cerevisiae deletion strains, locus YNL233W, strain BNI4, active compounds read low): 0.984
- normalized growth (S. cerevisiae deletion strains, locus YNL248C, strain rpa49, active compounds read low): 1.03
- normalized growth (S. cerevisiae deletion strains, locus YNL250W, strain rad50, active compounds read low): 1.01
- normalized growth (S. cerevisiae deletion strains, locus YNL271C, strain bni1, active compounds read low): 1.01
- normalized growth (S. cerevisiae deletion strains, locus YNL298W, strain CLA4, active compounds read low): 1.01
- normalized growth (S. cerevisiae deletion strains, locus YNL307C, strain MCK1, active compounds read low): 1
- normalized growth (S. cerevisiae deletion strains, locus YNL322C, strain KRE1 (second series), active compounds read low): 0.963
- normalized growth (S. cerevisiae deletion strains, locus YNL322C, strain KRE1, active compounds read low): 0.995
- normalized growth (S. cerevisiae deletion strains, locus YNR049C, strain mso1, active compounds read low): 0.956
- normalized growth (S. cerevisiae deletion strains, locus YNR052C, strain pop2, active compounds read low): 1
- normalized growth (S. cerevisiae deletion strains, locus YOL006C, strain TOP1, active compounds read low): 1.04
- normalized growth (S. cerevisiae deletion strains, locus YOL012C, strain htz1): 0.798
- normalized growth (S. cerevisiae deletion strains, locus YOL147C, strain pex11, active compounds read low): 0.998
- normalized growth (S. cerevisiae deletion strains, locus YOR001W, strain rrp6, active compounds read low): 0.979
- normalized growth (S. cerevisiae deletion strains, locus YOR061W, strain CKA2, active compounds read low): 1.01
- normalized growth (S. cerevisiae deletion strains, locus YOR069W, strain VPS5, active compounds read low): 1
- normalized growth (S. cerevisiae deletion strains, locus YOR070C, strain gyp1, active compounds read low): 0.993
- normalized growth (S. cerevisiae deletion strains, locus YOR080W, strain dia2, active compounds read low): 0.956
- normalized growth (S. cerevisiae deletion strains, locus YOR083W, strain WHI5 (second series), active compounds read low): 1.02
- normalized growth (S. cerevisiae deletion strains, locus YOR083W, strain WHI5, active compounds read low): 1.01
- normalized growth (S. cerevisiae deletion strains, locus YOR106W, strain vam3, active compounds read low): 0.969
- normalized growth (S. cerevisiae deletion strains, locus YOR136W, strain idh2, active compounds read low): 1.01
- normalized growth (S. cerevisiae deletion strains, locus YOR144C, strain elg1, active compounds read low): 1
- normalized growth (S. cerevisiae deletion strains, locus YOR184W, strain ser1, active compounds read low): 1.01
- normalized growth (S. cerevisiae deletion strains, locus YOR231W, strain MKK1, active compounds read low): 1.04
- normalized growth (S. cerevisiae deletion strains, locus YOR265W, strain rbl2, active compounds read low): 0.963
- normalized growth (S. cerevisiae deletion strains, locus YOR270C, strain vph1, active compounds read low): 0.988
- normalized growth (S. cerevisiae deletion strains, locus YOR290C, strain snf2, active compounds read low): 0.952
- normalized growth (S. cerevisiae deletion strains, locus YOR316C, strain cot1, active compounds read low): 1.01
- normalized growth (S. cerevisiae deletion strains, locus YPL051W, strain arl3, active compounds read low): 0.949
- normalized growth (S. cerevisiae deletion strains, locus YPL055C, strain LGE1, active compounds read low): 0.998
- normalized growth (S. cerevisiae deletion strains, locus YPL078C, strain atp4, active compounds read low): 1.02
- normalized growth (S. cerevisiae deletion strains, locus YPL106C, strain sse1, active compounds read low): 0.929
- normalized growth (S. cerevisiae deletion strains, locus YPL240C, strain hsp82, active compounds read low): 0.974
- normalized growth (S. cerevisiae deletion strains, locus YPL241C, strain CIN2, active compounds read low): 0.998 and 1.01
- normalized growth (S. cerevisiae deletion strains, locus YPL256C, strain CLN2, active compounds read low): 1.09
- normalized growth (S. cerevisiae deletion strains, locus YPR119W, strain clb2, active compounds read low): 0.996
- normalized growth (S. cerevisiae deletion strains, locus YPR141C, strain kar3, active compounds read low): 0.992
- normalized growth (S. cerevisiae deletion strains, locus YPR163C, strain tif3, active compounds read low): 0.991
- normalized growth (S. cerevisiae deletion strains, locus YPR167C, strain met16, active compounds read low): 1
- normalized growth (S. cerevisiae deletion strains, strain wtn01, active compounds read low): 1.04
- normalized growth (S. cerevisiae strains, strain wild type, active compounds read low): 1
